Records with an inconclusive call do not appear. A number with no mark means an inactive call.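 The calls were made as follows: active = viability at or below 27.92% in each of two runs, the all-compound median minus 4 SD; inconclusive = no clear call, values can overlap the other calls; inactive = the rest.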

The test can be described thus: growth suppression of PTEN-deleted HCT116, pilot screen, cell-based, HCT116 clonal line, CellTiter-Glo (AID 824).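 Also: 0% = 20 µM Hyamine control and 100% = vehicle cell control.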 To be noted: 60 h, at 10 µM, hits give low values. On the technique in general: Cellular ATP, detected with luciferase, serves as a proxy for viable cell number.
`Cc1cccc(OCC(=O)N2CCN(C(=O)Cc3ccccc3)CC2)c1`: the viability – broadly, a read-out of living cells in per cent, often relative to untreated cells – was 81.4%.

In the case of `O=C1CC(c2cccnc2)c2cc3c(cc2N1)OCO3` (stereo unspecified), the viability is 99.8%. As for `CCc1nn(CC(=O)NCCCN2CCc3ccccc3C2)c(=O)c2cc3sccc3n12`, the viability was 79.9%. The result for `Cc1ccc(-c2nc3cc(NC(=O)C(C)C)ccc3o2)cc1` reads 73.5%. Consider `CC(CC(=O)NC1CCSC1=O)c1ccccc1` (stereo unspecified), for which the viability was 95.9%. With `COc1ccc(C2CC(c3ccc(OC)cc3)n3nc(N)nc3N2)cc1` (stereo unspecified), the viability is 98.1%.

`COC(=O)COc1cccc(NC(=O)COc2ccccc2)c1`: the viability was 93.7%. In the case of `COc1ccc(OCCSc2nc3ccccc3n2CC(=O)O)cc1`, the viability is 94.8%. With `Cc1cccnc1-n1c(CCN2C(=O)c3ccccc3C2=O)nc2ccccc2c1=O`, the viability was 97.4%. Then `CC(=O)N(c1ccc(Br)cc1)C1C=CS(=O)(=O)C1` (stereo unspecified), with 96%; and `Cc1ccccc1Cn1cc(/C=N/n2cnnc2)c2ccccc21`, with 61.6%. As for `CCOC(=O)N1CCN(c2cc(=O)n(-c3ccccc3Cl)c(=O)[nH]2)CC1`, the viability was 105%. Then `CCCCN(C)Cc1c(O)ccc2c(-c3ccccc3)cc(=O)oc12`, with 93.6%; and `CCCCn1c(CN2CCN(c3ccc(F)cc3)CC2)nc2c1c(=O)n(C)c(=O)n2C`, with 85.8%; and `CCn1c(SCC(=O)Nc2cccc(C)c2)nc2c(c1=O)SC(C)C2` (stereo unspecified), with 88.9%. The result for `COc1cccc(C2CC(c3ccc(C)cc3)n3nc(N)nc3N2)c1` (stereo unspecified) reads 98.6%.

The values are drawn from PubChem BioAssay.
